The source of these data is article PMC7862700, “An all-to-all approach to the identification of sequence-specific readers for epigenetic DNA modifications on cytosine”.

Test in all cases: DAPPL (digital affinity profiling via proximity ligation, sequencing); 10 mM Tris-HCl pH 7.5, 50 mM NaCl, 1 mM DTT, 4% glycerol, room temperature, 30 min; GST-TFs on glutathione beads, 16-mer random dsDNA library, 0.1% formaldehyde crosslink after washing; high values mean tight binding
Common to all, as to settings: protein: recombinant; tags: N-terminal GST; dsDNA, one strand shown

One assay deals with T1, FLI1 (Homo sapiens, UniProt Q01543 1-452).
T1 sequence: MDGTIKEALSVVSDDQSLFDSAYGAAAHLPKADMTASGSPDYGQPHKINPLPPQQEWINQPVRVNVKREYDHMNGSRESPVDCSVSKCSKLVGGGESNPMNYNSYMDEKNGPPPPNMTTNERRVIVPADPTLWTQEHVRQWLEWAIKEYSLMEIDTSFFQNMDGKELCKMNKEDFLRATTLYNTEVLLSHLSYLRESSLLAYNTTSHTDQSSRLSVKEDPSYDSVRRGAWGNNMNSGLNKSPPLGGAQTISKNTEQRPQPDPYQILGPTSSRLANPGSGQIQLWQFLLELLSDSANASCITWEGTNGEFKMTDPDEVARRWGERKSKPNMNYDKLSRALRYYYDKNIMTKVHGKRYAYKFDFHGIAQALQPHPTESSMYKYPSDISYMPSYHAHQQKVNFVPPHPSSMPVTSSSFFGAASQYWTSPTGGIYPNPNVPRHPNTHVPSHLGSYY
The procedure, abridged: (§1)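 After expression in yeast as GST fusions, human transcription factors were bound to glutathione beads, DNA-barcoded and mixed with a tag-only sample. The pools were incubated with 200 nmole of a 16-mer random double-stranded DNA library in Tris/NaCl/DTT/glycerol buffer (30 min, room temperature), washed and crosslinked with 0.1% formaldehyde. Proximity ligation with BsaI/T4 ligase ran for 1 h at 37 °C, before PCR amplification and sequencing on an Illumina NextSeq500. Binding signal is a hexamer's read frequency for a factor divided by its frequency for the tag-only sample.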

For a further assay, the target named is T2, ELK1 (Homo sapiens, UniProt P19419 1-428).
T2 sequence: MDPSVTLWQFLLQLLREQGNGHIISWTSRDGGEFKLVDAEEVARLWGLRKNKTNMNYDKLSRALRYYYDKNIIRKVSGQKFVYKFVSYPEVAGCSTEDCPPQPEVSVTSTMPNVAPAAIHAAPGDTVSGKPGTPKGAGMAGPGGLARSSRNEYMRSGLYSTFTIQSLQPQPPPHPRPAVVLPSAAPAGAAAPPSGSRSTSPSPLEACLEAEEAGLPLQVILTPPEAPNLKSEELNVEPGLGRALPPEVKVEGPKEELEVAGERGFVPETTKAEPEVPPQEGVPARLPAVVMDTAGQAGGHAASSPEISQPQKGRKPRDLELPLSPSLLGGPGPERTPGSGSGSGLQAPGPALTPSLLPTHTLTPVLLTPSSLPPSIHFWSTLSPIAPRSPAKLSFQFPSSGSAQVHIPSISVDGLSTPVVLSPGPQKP
The procedure, abridged: as §1

A further assay concerns the target T3, GABPA (Homo sapiens, UniProt Q06546 1-454).
T3 sequence: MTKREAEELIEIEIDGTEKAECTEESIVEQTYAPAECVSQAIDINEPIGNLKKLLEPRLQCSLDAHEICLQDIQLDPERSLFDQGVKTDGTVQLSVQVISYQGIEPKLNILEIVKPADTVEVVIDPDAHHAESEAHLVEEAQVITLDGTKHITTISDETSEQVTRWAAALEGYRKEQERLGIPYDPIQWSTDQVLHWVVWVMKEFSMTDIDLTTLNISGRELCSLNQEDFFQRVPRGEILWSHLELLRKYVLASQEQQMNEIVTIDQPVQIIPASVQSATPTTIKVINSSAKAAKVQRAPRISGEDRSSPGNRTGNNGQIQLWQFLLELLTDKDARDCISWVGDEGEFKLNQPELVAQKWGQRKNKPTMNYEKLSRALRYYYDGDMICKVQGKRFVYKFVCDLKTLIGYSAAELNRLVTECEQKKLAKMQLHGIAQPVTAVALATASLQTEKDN
The procedure, abridged: as §1

The next assay concerns the target T4, ERG (Homo sapiens, UniProt P11308 1-479).
T4 sequence: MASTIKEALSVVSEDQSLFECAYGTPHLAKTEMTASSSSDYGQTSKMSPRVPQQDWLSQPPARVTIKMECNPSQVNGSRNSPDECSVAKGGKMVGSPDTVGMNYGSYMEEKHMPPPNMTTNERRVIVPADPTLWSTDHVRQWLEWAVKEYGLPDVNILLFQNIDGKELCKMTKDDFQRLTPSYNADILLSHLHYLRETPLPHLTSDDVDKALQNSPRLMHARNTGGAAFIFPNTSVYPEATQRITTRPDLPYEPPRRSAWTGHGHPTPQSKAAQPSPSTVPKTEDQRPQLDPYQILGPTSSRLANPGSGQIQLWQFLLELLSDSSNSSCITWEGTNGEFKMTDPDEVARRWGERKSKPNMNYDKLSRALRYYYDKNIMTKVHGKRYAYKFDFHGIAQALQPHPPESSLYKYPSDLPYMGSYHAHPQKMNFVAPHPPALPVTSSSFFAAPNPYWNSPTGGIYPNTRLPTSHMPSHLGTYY
The procedure, abridged:
as §1

Another assay has as its target ELF1 (Homo sapiens, UniProt P32519 1-619). Put shortly:
as §1

Another assay addresses T5, EHF (Homo sapiens, UniProt Q9NZC4 1-300).
T5 sequence: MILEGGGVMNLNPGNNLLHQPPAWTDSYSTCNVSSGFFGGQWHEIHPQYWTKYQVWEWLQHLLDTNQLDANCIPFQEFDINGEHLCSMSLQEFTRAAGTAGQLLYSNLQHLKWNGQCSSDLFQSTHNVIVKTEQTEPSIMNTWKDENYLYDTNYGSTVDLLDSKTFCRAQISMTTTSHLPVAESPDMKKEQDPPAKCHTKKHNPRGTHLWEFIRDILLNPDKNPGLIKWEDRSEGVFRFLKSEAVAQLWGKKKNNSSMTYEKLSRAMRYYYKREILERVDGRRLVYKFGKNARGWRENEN
The procedure, abridged: as §1

The target in another assay is SPI1 (Homo sapiens, UniProt P17947 1-270). Put shortly:
as §1

The next assay concerns the target SPIB (Homo sapiens, UniProt Q01892 1-262). The procedure, abridged: as §1
The next assay deals with T6, ELK3 (Homo sapiens, UniProt P41970 1-407).
T6 sequence: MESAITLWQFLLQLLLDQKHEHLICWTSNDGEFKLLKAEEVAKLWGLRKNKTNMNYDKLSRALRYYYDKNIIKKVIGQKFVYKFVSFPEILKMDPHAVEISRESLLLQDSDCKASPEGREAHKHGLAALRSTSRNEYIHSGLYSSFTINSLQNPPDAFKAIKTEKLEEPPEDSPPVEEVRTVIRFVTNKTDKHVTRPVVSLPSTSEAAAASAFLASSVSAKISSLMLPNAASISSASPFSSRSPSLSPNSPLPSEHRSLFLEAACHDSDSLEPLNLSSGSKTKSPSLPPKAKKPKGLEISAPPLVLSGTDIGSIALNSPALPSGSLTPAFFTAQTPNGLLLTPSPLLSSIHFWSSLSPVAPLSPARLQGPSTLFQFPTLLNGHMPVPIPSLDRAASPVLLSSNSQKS
Put shortly:
as §1

Chain of ELF1 (P32519 whole entry): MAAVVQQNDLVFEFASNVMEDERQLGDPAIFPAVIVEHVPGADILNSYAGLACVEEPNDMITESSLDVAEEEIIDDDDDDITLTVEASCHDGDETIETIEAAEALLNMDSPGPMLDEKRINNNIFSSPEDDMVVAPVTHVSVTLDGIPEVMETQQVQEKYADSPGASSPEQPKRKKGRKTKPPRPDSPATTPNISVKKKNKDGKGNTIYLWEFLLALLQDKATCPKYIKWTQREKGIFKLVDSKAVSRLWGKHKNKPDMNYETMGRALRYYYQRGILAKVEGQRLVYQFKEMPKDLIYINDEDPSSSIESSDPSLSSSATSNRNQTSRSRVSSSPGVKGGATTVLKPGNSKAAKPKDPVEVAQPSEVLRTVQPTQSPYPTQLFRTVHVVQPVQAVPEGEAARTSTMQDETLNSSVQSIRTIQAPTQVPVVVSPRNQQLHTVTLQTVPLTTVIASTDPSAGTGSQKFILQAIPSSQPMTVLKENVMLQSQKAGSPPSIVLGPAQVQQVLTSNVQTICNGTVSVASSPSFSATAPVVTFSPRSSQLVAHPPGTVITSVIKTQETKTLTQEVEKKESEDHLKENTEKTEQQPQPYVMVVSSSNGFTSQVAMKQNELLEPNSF
Chain of SPIB (Q01892 whole entry): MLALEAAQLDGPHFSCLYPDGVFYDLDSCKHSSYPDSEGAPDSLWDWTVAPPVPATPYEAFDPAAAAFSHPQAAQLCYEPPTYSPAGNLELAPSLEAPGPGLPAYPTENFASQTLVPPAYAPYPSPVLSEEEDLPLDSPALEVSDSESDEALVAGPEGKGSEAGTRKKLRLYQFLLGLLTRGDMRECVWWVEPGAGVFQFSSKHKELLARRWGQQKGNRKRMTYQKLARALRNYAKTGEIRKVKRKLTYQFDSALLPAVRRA

As for CCGCCT, the binding signal with FLI1 was 1.68 fold enrichment (6-mer frequency, TF over GST control); with ELK1 it was 1.55 fold enrichment (6-mer frequency, TF over GST control); with GABPA it was 1.55 fold enrichment (6-mer frequency, TF over GST control); with ERG, 1.55 fold enrichment (6-mer frequency, TF over GST control); with ELF1, 1.66 fold enrichment (6-mer frequency, TF over GST control); in the assay with EHF it was 1.67 fold enrichment (6-mer frequency, TF over GST control). Further, the binding signal with SPI1 is 1.5 fold enrichment (6-mer frequency, TF over GST control); with SPIB, 1.63 fold enrichment (6-mer frequency, TF over GST control); with ELK3 it was 1.82 fold enrichment (6-mer frequency, TF over GST control).
In the case of GCTCGC, the binding signal in the assay with FLI1 is 1.39 fold enrichment (6-mer frequency, TF over GST control); with ELK1, 1.29 fold enrichment (6-mer frequency, TF over GST control); with GABPA, 1.41 fold enrichment (6-mer frequency, TF over GST control); in the assay with ERG, 1.29 fold enrichment (6-mer frequency, TF over GST control); with ELF1, 1.42 fold enrichment (6-mer frequency, TF over GST control); in the assay with EHF, 1.27 fold enrichment (6-mer frequency, TF over GST control). Besides, the binding signal in the assay with SPI1 was 1.29 fold enrichment (6-mer frequency, TF over GST control); with SPIB, 1.42 fold enrichment (6-mer frequency, TF over GST control); in the assay with ELK3 it was 1.38 fold enrichment (6-mer frequency, TF over GST control).
CGACAA: the binding signal in the assay with FLI1 was 1.17 fold enrichment (6-mer frequency, TF over GST control); in the assay with ELK1, 1.09 fold enrichment (6-mer frequency, TF over GST control); with GABPA it was 1.26 fold enrichment (6-mer frequency, TF over GST control); with ERG, 1.17 fold enrichment (6-mer frequency, TF over GST control); with ELF1 it was 1.21 fold enrichment (6-mer frequency, TF over GST control); with EHF, 1.24 fold enrichment (6-mer frequency, TF over GST control). Besides, the binding signal with SPI1 was 1.12 fold enrichment (6-mer frequency, TF over GST control); with SPIB, 1.2 fold enrichment (6-mer frequency, TF over GST control); with ELK3 it was 1.07 fold enrichment (6-mer frequency, TF over GST control).
Turning to TCCTGT, the binding signal in the assay with FLI1 was 1.8 fold enrichment (6-mer frequency, TF over GST control); in the assay with ELK1, 1.72 fold enrichment (6-mer frequency, TF over GST control); with GABPA, 1.69 fold enrichment (6-mer frequency, TF over GST control); with ERG, 1.94 fold enrichment (6-mer frequency, TF over GST control); in the assay with ELF1 it was 1.71 fold enrichment (6-mer frequency, TF over GST control); in the assay with EHF, 1.67 fold enrichment (6-mer frequency, TF over GST control). In addition, the binding signal with SPI1 was 1.99 fold enrichment (6-mer frequency, TF over GST control); in the assay with SPIB, 1.88 fold enrichment (6-mer frequency, TF over GST control); in the assay with ELK3, 1.88 fold enrichment (6-mer frequency, TF over GST control).
Turning to AATTGT, the binding signal with FLI1 is 1.3 fold enrichment (6-mer frequency, TF over GST control); with ELK1, 1.2 fold enrichment (6-mer frequency, TF over GST control); with GABPA, 1.21 fold enrichment (6-mer frequency, TF over GST control); with ERG, 1.28 fold enrichment (6-mer frequency, TF over GST control); in the assay with ELF1, 1.27 fold enrichment (6-mer frequency, TF over GST control); in the assay with EHF, 1.23 fold enrichment (6-mer frequency, TF over GST control). In addition, the binding signal is 1.33 fold enrichment (6-mer frequency, TF over GST control) with SPI1; 1.34 fold enrichment (6-mer frequency, TF over GST control) with SPIB; 1.29 fold enrichment (6-mer frequency, TF over GST control) with ELK3.
For the sequence ACAAAT, the binding signal is 1.09 fold enrichment (6-mer frequency, TF over GST control) with FLI1; 1.18 fold enrichment (6-mer frequency, TF over GST control) in the assay with ELK1; 1.12 fold enrichment (6-mer frequency, TF over GST control) in the assay with GABPA; 1.15 fold enrichment (6-mer frequency, TF over GST control) in the assay with ERG; 1.15 fold enrichment (6-mer frequency, TF over GST control) in the assay with ELF1; 1.19 fold enrichment (6-mer frequency, TF over GST control) in the assay with EHF. Besides, the binding signal with SPI1 was 1.17 fold enrichment (6-mer frequency, TF over GST control); with SPIB, 1.11 fold enrichment (6-mer frequency, TF over GST control); in the assay with ELK3, 1.14 fold enrichment (6-mer frequency, TF over GST control).
Consider ACTAAC, for which the binding signal with FLI1 was 1.21 fold enrichment (6-mer frequency, TF over GST control); with ELK1 it was 1.3 fold enrichment (6-mer frequency, TF over GST control); with GABPA, 1.26 fold enrichment (6-mer frequency, TF over GST control); with ERG, 1.32 fold enrichment (6-mer frequency, TF over GST control); in the assay with ELF1, 1.3 fold enrichment (6-mer frequency, TF over GST control); in the assay with EHF, 1.27 fold enrichment (6-mer frequency, TF over GST control). The binding signal in the assay with SPI1 is 1.33 fold enrichment (6-mer frequency, TF over GST control); with SPIB, 1.24 fold enrichment (6-mer frequency, TF over GST control); in the assay with ELK3, 1.25 fold enrichment (6-mer frequency, TF over GST control).
Take TTACAA: the binding signal with FLI1 is 1.15 fold enrichment (6-mer frequency, TF over GST control); in the assay with ELK1, 1.17 fold enrichment (6-mer frequency, TF over GST control); in the assay with GABPA, 1.16 fold enrichment (6-mer frequency, TF over GST control); with ERG, 1.16 fold enrichment (6-mer frequency, TF over GST control); with ELF1 it was 1.15 fold enrichment (6-mer frequency, TF over GST control); with EHF it was 1.17 fold enrichment (6-mer frequency, TF over GST control). For the same sequence, the binding signal with SPI1 is 1.15 fold enrichment (6-mer frequency, TF over GST control); in the assay with SPIB it was 1.07 fold enrichment (6-mer frequency, TF over GST control); with ELK3 it was 1.13 fold enrichment (6-mer frequency, TF over GST control).
